aSyn UTR act = Activators working through SNCA 5'UTR binding (MLPCN) | 300,000 compounds, 7.1% hits | AID 1814 | alpha-synuclein 5'UTR reporter, activators screen | activity score, % (tested at 7.5 µM), hits read low; in the data active = activity score below about -60%
Numbers without * were called inactive. Only a sample is shown.

What do the screens show for `CC(=O)NCc1ccc(-c2csc(-c3cccs3)n2)cc1`?
aSyn UTR act: -125.6*

What do the screens show for `c1ccc2sc(SCc3ccc(-c4nnco4)cc3)nc2c1`?
aSyn UTR act: -156.2*

What do the screens show for `O=C(/C=C/c1ccc(O)c([N+](=O)[O-])c1)c1ccc2ccccc2c1`?
aSyn UTR act: -124.1*

How did Cc1ccc(C(=O)NC(C#N)=C(Cl)Cl)cc1 do in these assays?
aSyn UTR act: -191.3*

Results for Fc1ccc2nc(Nc3nc4cc5c(cc4s3)OCO5)sc2c1 ?
aSyn UTR act: -232.3*

What do the screens show for `COc1ccc(OC)c(Nc2cc(-c3ccccc3)nc(N)n2)c1`?
aSyn UTR act: 67.8

What do the screens show for `O=C(c1ccc(-c2nc3ccccc3s2)s1)N1CCOCC1`?
aSyn UTR act: 100.4

Results for Cc1occc1C(=O)NCCCc1ccccc1 ?
aSyn UTR act: -70.8*

Results for Cc1cc(OCc2cc(C(=O)N(C)C3CCOC3)no2)cc(C)c1Cl (stereo unspecified) ?
aSyn UTR act: -106.9*

How did O=[N+]([O-])c1ccccc1OCc1nc(-c2cccs2)no1 do in these assays?
aSyn UTR act: -113.5*

Results for O=c1[nH]cnc(O)c1N=Nc1ccccc1 ?
aSyn UTR act: -70.5*

What do the screens show for `CCOC(=O)c1cnc(-c2ccccc2)nc1N(C)C`?
aSyn UTR act: -241.3*

Results for CC1CCCCN1C(=O)CSc1nc2ncccc2[nH]1 (stereo unspecified) ?
aSyn UTR act: -74.8*

What do the screens show for `Cc1ccccc1NC(=O)Nc1ccc2c(c1)CCC2`?
aSyn UTR act: -140.9*

How did Cc1ccccc1C(=O)NCCSc1ccccc1 do in these assays?
aSyn UTR act: -111.2*

Results for Cn1c(=NC(=O)C2=NNC(=O)CC2)sc2ccccc21 ?
aSyn UTR act: 59.8

What do the screens show for `Cc1ccccc1/C=N/Nc1nc2ccccc2c(=O)n1O`?
aSyn UTR act: -129.4*

What do the screens show for `C/C(=C\C(=O)c1cccnc1)Nc1ccc(O)cc1`?
aSyn UTR act: -77.4*

How did COc1ccc(C(=O)CCc2ccccc2)cc1 do in these assays?
aSyn UTR act: -110.7*

What do the screens show for `O=c1c2cccc(Cl)c2nc2n1Cc1ccccc1-2`?
aSyn UTR act: -153.5*

Results for Clc1cc(Cl)c2nc(N3CCOCC3)sc2c1 ?
aSyn UTR act: -156.3*

Results for Cc1onc(-c2c(Cl)cccc2Cl)c1C(=O)Nc1nc(C(C)(C)C)cs1 ?
aSyn UTR act: 79.6

Results for Cc1ccc(NC(=O)C2=NNC(=O)CC2)cc1F ?
aSyn UTR act: -74.9*

Results for COCCN1C(=O)/C(=C/c2ccc(N3CCCC3)cc2)SC1=S ?
aSyn UTR act: -85.4*

What do the screens show for `Cc1cc2oc3ccc(NCCCN4CCOCC4)cc3c(=O)c2cc1C`?
aSyn UTR act: -96.7*

What do the screens show for `O=C(Nc1ccc(F)c(Cl)c1)c1ccc2c(c1)OCO2`?
aSyn UTR act: -210.9*

Results for COc1ccc(OC(=O)c2cnn(-c3ccccc3)c2C)cc1 ?
aSyn UTR act: -222.5*

What do the screens show for `Cc1onc(-c2ccccc2)c1C(=O)OCCOc1cccc(Cl)c1`?
aSyn UTR act: -69.8*

What do the screens show for `CC(=O)Nc1nc(-c2ccc(Cl)cc2)ns1`?
aSyn UTR act: -206.4*

How did Cc1ccc(OCC(=O)Nc2nnn(C)n2)c(C)c1 do in these assays?
aSyn UTR act: -87.3*

How did COC(=O)c1cc(NC(=O)c2c(Cl)nc3sccn23)cc(C(=O)OC)c1 do in these assays?
aSyn UTR act: 79.5

How did CC1Cc2cc(-c3csc(N)n3)ccc2O1 (stereo unspecified) do in these assays?
aSyn UTR act: -95.0*

How did Cc1ccc(CNC(=O)/C=C/c2cccs2)cc1 do in these assays?
aSyn UTR act: -184.5*

How did COc1ccccc1C(=O)NNC(=O)c1ccccc1F do in these assays?
aSyn UTR act: -96.8*

Results for Cc1cc(O)c(NC(=O)c2cccc([N+](=O)[O-])c2)cc1C ?
aSyn UTR act: -79.4*

Results for Cc1ccnc(NC(=O)c2ccc(Cl)s2)c1 ?
aSyn UTR act: -104.5*

How did Cn1c(-c2ccc(CN3CCCCC3)o2)nc2ccccc21 do in these assays?
aSyn UTR act: -89.3*

Results for Cc1ccc(NC(=O)c2cncc(Br)c2)nc1 ?
aSyn UTR act: -89.3*

Results for CC(C)(C)NC(=O)C(=O)NNC(=O)c1cccc(F)c1 ?
aSyn UTR act: -89.4*

Results for Cc1ccccc1-c1nnc(Cc2ccccc2)o1 ?
aSyn UTR act: -136.8*

How did Fc1ccc(NC(=S)Nc2ccc3nccnc3c2)cc1 do in these assays?
aSyn UTR act: -90.5*

What do the screens show for `O=C(N/N=C/c1cccc(F)c1)NC1CCCCC1`?
aSyn UTR act: -76.5*

Results for O=C(NCc1ccco1)c1cc(-c2cccs2)on1 ?
aSyn UTR act: -297.4*

How did O=C(/C=C/c1cccs1)Nc1cccnc1 do in these assays?
aSyn UTR act: -174.5*

What do the screens show for `COc1ccccc1/C=C/C1(C(=O)NC2CCCC2)CC(=O)N1c1ccccc1` (stereo unspecified)?
aSyn UTR act: -138.4*

How did Cc1ccc(-c2csc(NC(=O)CSc3nc(C)cc(=O)[nH]3)n2)cc1 do in these assays?
aSyn UTR act: -114.7*

How did CN(C)c1ccnc2sc(C(=O)c3ccc(Br)cc3)c(N)c12 do in these assays?
aSyn UTR act: -85.4*

Results for CCOc1ccc(N/C(C)=C/C(=O)c2ccc(C)o2)cc1 ?
aSyn UTR act: -78.6*

Results for COc1cc(C)ccc1OCCOc1c(C)cccc1Cl ?
aSyn UTR act: -108.2*

What do the screens show for `Cc1c(C(=O)/C=C/c2cccs2)oc2ccc(F)cc12`?
aSyn UTR act: -201.5*

What do the screens show for `Cc1cc(N2CCCCC2)nc(SCC(=O)c2ccccc2)n1`?
aSyn UTR act: -119.1*

How did CCCCCCOc1ccc(/C(N)=N/O)cc1 do in these assays?
aSyn UTR act: -173.1*

How did COC(=O)c1ccc(COC(=O)CNC(=O)c2ccc(-c3ccccc3)cc2)cc1 do in these assays?
aSyn UTR act: -87.2*

Results for Clc1cc(NCc2cccs2)ccc1N1CCOCC1 ?
aSyn UTR act: -105.2*

How did O=C(Nc1ccc(Cl)cc1)NC1CCCCC1 do in these assays?
aSyn UTR act: -174.8*

How did CCOc1ccc(CC(=O)Nc2ccc(NC(=O)c3ccco3)cc2)cc1OCC do in these assays?
aSyn UTR act: 65.9

How did O=C(Nc1ccccc1)N1CC=C(c2ccccc2)CC1 do in these assays?
aSyn UTR act: -176.9*

Results for COc1ccc(NC(=O)c2cc3c(=O)n(C)c4ccccc4c3n2C)cc1Cl ?
aSyn UTR act: -71.6*

Results for Clc1cccc(/C=N\Nc2nccs2)c1 ?
aSyn UTR act: -168.3*

What do the screens show for `CCN(Cc1ccccc1)C(=O)CCCOc1ccccc1`?
aSyn UTR act: -91.4*

Results for COC(=O)c1ccc(-c2ccc(F)cc2)nc1C ?
aSyn UTR act: -192.1*

What do the screens show for `COc1ccc(N)cc1-n1c(C)ccc1C`?
aSyn UTR act: -117.9*

How did CC(C)(C)Nc1nc(N2CCCC2)nc(N2CCCC2)n1 do in these assays?
aSyn UTR act: 68.4

How did CC(=O)NCCc1nc2cc(NC(=O)c3ccccc3Cl)ccc2n1C do in these assays?
aSyn UTR act: -61.9*

Results for CN(CCc1cnn(C)c1)Cc1cn[nH]c1-c1ccc(-c2ccccc2)cc1 ?
aSyn UTR act: -84.2*

Bioassay records deposited in PubChem BioAssay by Broad Institute.
